Laboratory results taken from PubChem BioAssay (NCATS).
Records with an inconclusive call do not appear. Where a call stands in place of a potency, no number is given. Activity calls are given as the source filed them. Calls follow the shape of the dose curve; as a rule, active = well fitted inhibition curve with a large enough effect; inconclusive = small, poorly fitted or top-dose-only effect; inactive = no such curve, though single readings can be large or run the other way.

Test: NS1 protein of Zika virus - qHTS assay to identify small molecule inhibitors in human HEK 293 cells (AID 1347053); also: nearly all actives have a fitted effect of over 55% in size
Conditions: HEK293 ZIKV MR766 infection, NS1 TR-FRET, 24 h; series mostly up to 46.1 µM
Excerpt: National Center for Advancing Translational Sciences [NCATS]
Johns Hopkins University School of Medicine
The non-structural 1 (NS1) protein of zika virus is known to associate with the viral replication complex. This cell-based TR-FRET ZIKV NS-1 assay measures the increased NS-1 protein in human HEK 293 cells after a 24-hour Zika virus infection by a TR-FRET assay readout. A decrease in the Time-resolved fluorescence energy transfer (TR-FRET) signal in this assay by small molecule treatment indicates an inhibitory effect of the small molecule on the expression of Zika virus NS1 correlating with Zika virus replication.
HEK 293 cells were cultured in EMEM (ATCC, Cat. # 30-2003) medium with 10% fetal bovine serum (GE healthcare Life Sciences, Cat. # SH30071.03), and 1% Pen/Strep (Gibco, Cat. # 15140-122). Cells were seeded in the assay plate and incubated at 37 C with 5% CO2 for 20 hours. Compounds were added to cells and incubated for one hour before addition of ZIKV MR766 strain solution to cells (MOI = 0.5). After an incubation at 37 C for 24 hours, the reagent mixture of TR-FRET ZIKV NS1 assay using two anti-ZIKV NS1 antibodies was added to assay plates. The TR-FRET signals in assay plates were measured using an Envision plate reader (PerkinElmer). Data were normalized by using the cell-containing wells without ZIKV as a negative control (0% NS-1) and wells containing ZIKV infected cells as a positive control (100% NS-1 level).

Row | SMILES | Potency
1 | CCCCCCCC/C=C\CCCCCCCCN | inactive
2 | CC(=O)Nc1ncc([N+](=O)[O-])s1 | inactive
3 | O=C(Nc1cccc(C2=NCCN2)c1)Nc1cccc(C2=NCCN2)c1 | inactive
4 | O=c1[nH]c(=O)n([C@H]2C[C@H](O)[C@@H](CO)O2)cc1F | inactive
5 | NCCNc1cccc2ccccc12 | inactive
6 | CC(C)(C)NC[C@H](O)COc1cccc2c1CCCC2=O | inactive
7 | NCCNC(=O)c1ccc(Cl)cn1 | inactive
8 | Nc1ccc(S(=O)(=O)Nc2cnc3ccccc3n2)cc1 | inactive
9 | Cn1c(=O)c2[nH]c(Br)nc2n(C)c1=O | inactive
10 | CC(C(=O)O)c1cccc(Oc2ccccc2)c1 (stereo not given) | inactive
11 | O=C(CCN1CCN2CCCC2C1)N1c2ccccc2Sc2ccc(Cl)cc21 (stereo not given) | inactive
12 | O=C(Nc1ccc([N+](=O)[O-])cc1)Nc1ccc([N+](=O)[O-])cc1 | inactive
13 | CCOc1ccccc1C(N)=O | inactive
14 | O=C1C(=O)c2ccccc2C(O)=C1C1CCC(c2ccc(Cl)cc2)CC1 (stereo not given) | inactive
15 | CCN(CC)CCOc1ccc2c(c1)C(=O)c1cc(OCCN(CC)CC)ccc1-2 | inactive
16 | CCN(CC)CCOC(=O)C(Cc1cccc2ccccc12)CC1CCCO1 (stereo not given) | inactive
17 | Cc1cc(CC(=O)O)c(C)n1-c1ccc(Cl)cc1 | inactive
18 | C[C@]12CCC(=O)C=C1C=C[C@@H]1[C@@H]2CC[C@@]2(C)[C@H]1CC[C@@]21CCC(=O)O1 | inactive
19 | C[C@H]1O[C@@H](O[C@H]2CC[C@@]3(C)[C@H](CC[C@@H]4[C@@H]3C[C@@H](O)[C@]3(C)[C@@H](C5=CC(=O)OC5)CC[C@]43O)C2)C[C@H](O)[C@@H]1O[C@H]1C[C@H](O)[C@H](O[C@H]2C[C@H](O)[C@H](O[C@@H]3O[C@H](CO)[C@@H](O)[C@H](O)[C@H]3O)[C@@H](C)O2)[C@@H](C)O1 | inactive
20 | NS(=O)(=O)c1ccc(Cl)c(S(N)(=O)=O)c1 | inactive

Row | SMILES | Potency
21 | CCc1nn(CCCN2CCN(c3cccc(Cl)c3)CC2)c(=O)n1CCOc1ccccc1 | inactive
22 | Cc1c(-c2ccccc2)oc2c(C(=O)OCCN3CCCCC3)cccc2c1=O | inactive
23 | CCOC(=O)[C@H](CCc1ccccc1)N[C@@H](C)C(=O)N1[C@H](C(=O)O)C[C@H]2CCCC[C@@H]21 | inactive
24 | CN(C)CCC[C@@]1(c2ccc(F)cc2)OCc2cc(C#N)ccc21 | inactive
25 | CCCCCCCCCCCCSCCOCCO | inactive
26 | CC1=C(C(=O)O)N2C(=O)[C@@H](NC(=O)[C@H](N)c3ccccc3)[C@H]2SC1 | inactive
27 | Cc1cccc(C)c1NC(=O)CN1CCCC1 | inactive
28 | CCCCN=C(N)N=C(N)N | inactive
29 | CCN(CC)CCNC(=O)c1cc(Br)c(N)cc1OC | inactive
30 | OCCOCCN1CCN(C2=Nc3ccccc3Sc3ccccc32)CC1 | inactive
31 | CN1CCN(C2=Nc3cc(F)ccc3Cc3ccccc32)CC1 | inactive
32 | CN1CCc2cccc3c2[C@H]1Cc1ccc(O)c(O)c1-3 | inactive
33 | CCC(CC)(CC(=O)Nc1cccc(/C=C/c2nc(C3CCC3)cs2)c1)C(=O)O | inactive
34 | OC1C(O)C(O)C(O)C(O)C1O (stereo not given) | inactive
35 | CC(=O)O[C@]1(C(C)=O)CC[C@H]2[C@@H]3C=C(C)C4=CC(=O)CC[C@]4(C)[C@H]3CC[C@@]21C | inactive
36 | CO[C@H]1C=CO[C@@]2(C)Oc3c(C)c(O)c4c(O)c(c(/C=N/N5CCN(C)CC5)c(O)c4c3C2=O)NC(=O)/C(C)=C\C=C[C@H](C)[C@H](O)[C@@H](C)[C@@H](O)[C@@H](C)[C@H](OC(C)=O)[C@@H]1C | inactive
37 | CCCCC(CC)COC(=O)c1ccc(N(C)C)cc1 (stereo not given) | inactive
38 | COc1cc(C(=S)N2CCOCC2)ccc1O | inactive
39 | O=C(O)Cc1csc(-c2ccc(Cl)cc2)n1 | inactive
40 | O=C1C(O)=C(O)C(=O)C(O)=C1O | inactive
